Compound activity as filed in PubChem BioAssay.
ELG1 repair inh = inhibitors of ELG1-dependent DNA repair in HEK293T cells; AID 504467; actives 2.3% (n = 330,000); Potency, µM (series often up to 46.1 µM), actives largely listed as inhibitors; HEK293T ELG1-luciferase reporter, luminescence, 16 h; DNA damage induced by 5-fluorouridine; further: nearly all actives have a fitted effect of over 55% in size
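Cells (2,000 per well) received 5-fluorouridine plus test compound or DMSO and were incubated 16 hr at 37 °C, 5% CO2. Luciferase activity was read by luminescence 30 min after ONE-Glo addition; signal suppression marked inhibition of damage-induced ELG1 function.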
FLuc modulator = counter-screen for miR-21 project: firefly luciferase inhibitors or activators. purified FLuc, Km substrates, luminescence inhibition. actives 6.9% (n = 360,000). Potency, µM (top dose mostly 57.5 µM), hits mostly inhibitors; further: nearly all actives have a fitted effect of over 55% in size
Target sequence (P08659 whole entry, looked up): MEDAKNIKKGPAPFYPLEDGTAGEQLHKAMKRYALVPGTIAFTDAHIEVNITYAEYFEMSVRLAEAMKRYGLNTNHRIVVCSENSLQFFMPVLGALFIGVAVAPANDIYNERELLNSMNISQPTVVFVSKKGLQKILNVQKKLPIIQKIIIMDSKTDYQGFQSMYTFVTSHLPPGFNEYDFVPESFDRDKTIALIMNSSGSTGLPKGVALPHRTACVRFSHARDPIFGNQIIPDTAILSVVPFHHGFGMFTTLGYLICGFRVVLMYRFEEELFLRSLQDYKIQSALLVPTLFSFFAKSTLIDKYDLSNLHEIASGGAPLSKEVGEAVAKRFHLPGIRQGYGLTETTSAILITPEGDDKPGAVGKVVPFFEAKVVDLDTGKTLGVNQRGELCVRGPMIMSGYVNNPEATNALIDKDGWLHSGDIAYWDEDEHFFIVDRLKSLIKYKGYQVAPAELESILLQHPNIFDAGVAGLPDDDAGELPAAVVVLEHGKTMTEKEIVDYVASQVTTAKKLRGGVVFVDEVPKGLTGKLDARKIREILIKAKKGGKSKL
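Purified P. pyralis luciferase (10nM final) with 10uM D-luciferin and 10uM ATP (Km levels) in 50mM Tris acetate pH 7.5, 10mM Mg acetate, 0.01% Tween-20, 0.05% BSA; qHTS 6-point titration, ~60 µM downward; luminescence read.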
Rab9 prom act = Rab9 promoter activation; Huh7 Rab9 promoter-luciferase reporter, luminescence, 24 h; Potency, µM (titrated, usually from 9.22 µM), hits mostly activators; actives 2.8% (n = 320,000); further: nearly all actives have a fitted effect of over 60% in size
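Luciferase signal after 10 min detection reagent at ambient indicates Rab9 promoter upregulation; stably transfected Huh7 cells were treated 24 h with compound in DMSO at 37 °C, 5% CO2.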
SMN2 splice enh = SMN2 splice variant enhancement; AID 1458; Potency, µM (highest dose often 46.1 µM), actives largely listed as activators; actives 2.8% (n = 210,000); HEK293 SMN2-luciferase splicing reporter, luminescence, 30-36 h; further: nearly all actives have a fitted effect of over 55% in size
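HEK293 cells carry an SMN2 […]–luciferase reporter in which exon 7 inclusion puts luciferase in frame. Cells were plated 10-12 h before compound addition, then incubated 30-36 h at 37C. ONE-Glo luminescence was read; sodium butyrate at 4.5 mM final served as control.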
NPC1 prom act = activators of NPC1 promoter; Potency, µM (highest dose often 9.22 µM), most hits filed as activators; actives 2.4% (n = 320,000); Huh7 NPC1 promoter luciferase reporter, 24 h; further: nearly all actives have a fitted effect of over 60% in size
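Cells: Huh7 expressing luciferase under the NPC1 promoter, 1500/well. Seeded 2 h, compound added, incubated 24 h at 37 °C. Luciferase reagent, 10 min ambient, then luminescence.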
ELG1 genotoxic = induces genotoxicity in HEK293T cells with luciferase-tagged ELG1. actives 1.3% (n = 330,000). HEK293T ELG1-luciferase reporter, luminescence, 16 h. Potency, µM (titrated, usually from 46 µM), most hits filed as activators; further: nearly all actives have a fitted effect of over 60% in size
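Step 1: seed 2,000 HEK293T ELG1-luciferase cells per well. Step 2: add compound or DMSO, incubate 16 hr at 37 °C. Step 3: ONE-Glo, 30 min at room temperature, read luminescence.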
Hits are given with their value; - = inactive; ? = inconclusive; . = not tested or not shown; [ ] = remark or other dose. Hits are enriched below; roughly 9.2% of the tested compounds scored in any of these assays. The call rests on the fitted dose curve; in most records, active means well fitted curve in the direction sought with a large enough effect; inconclusive means small, poorly fitted or top-dose-only effect, or another doubt; inactive means no such curve, though single readings can be large; an effect the other way counts as inactive or inconclusive.

SMILES	ELG1 repair inh	FLuc modulator	Rab9 prom act	SMN2 splice enh	NPC1 prom act	ELG1 genotoxic
Cc1ccc(NC(=O)N2CC3CCCN3c3ccccc32)cc1Cl (stereo unspecified)	.	-	.	.	.	.
COc1cccc(CN2CC(C(=O)NCc3ccc(C)o3)CCC2=O)c1 (stereo unspecified)	-	-	-	.	-	-
O=C(Nc1ccc(S(=O)(=O)N2CCCC2)cc1)c1cc(F)c(F)cc1Cl	15µM	-	-	.	-	-
O=C(CCl)Nc1ccccc1C(=O)NCc1ccccc1	?	-	-	-	-	-
COc1ccc(/C=C/C(=O)Nc2nc(C)c(C(=O)N(C)C)s2)cc1	-	19µM	-	-	-	-
CCOc1cnn(-c2cc(Oc3ccc(C)cc3)ncn2)c(=O)c1Cl	-	-	-	-	-	-
Cc1ccc(C(=O)Nc2nc(-c3cc(Cl)sc3Cl)cs2)cc1	9.2µM	9.53µM	-	-	-	-
COc1ccc(OC)c(NC(=O)c2nnn(Cc3ccccc3C)c2N)c1	11.2µM	-	-	-	-	-
CC(C)(C)c1ccc(C(=O)NC(=S)NCc2cccnc2)cc1	-	23.9µM	-	-	-	-
Cc1ccccc1Cn1ccc(NC(=O)c2cc3ncc(Br)cn3n2)n1	?	11µM	-	-	-	-
COc1cc(Br)ccc1C1C(C(=O)Nc2ccc(C)cc2C)=C(C)Nc2nnnn21 (stereo unspecified)	.	-	.	-	.	.
Cc1oc(/N=C/c2ccccc2O)c(C#N)c1C	-	-	-	-	-	-
COc1ccc(CNC(=S)Nc2cccc(OC)c2)cc1	-	-	-	.	-	-
O=C1CC(/C=C/c2ccc(Cl)cc2)=Nc2ccccc2N1	?	4.3µM	1.3µM	.	2.2µM	?
NCCOc1ccccc1OCCN	-	-	-	-	-	-
Cc1ccc(/C=C/c2nc3ccccc3s2)s1	?	0.301µM	?	-	-	0.517µM
COc1ccccc1CN1CC(C(=O)NCc2c(F)ccc(C)c2F)CCC1=O (stereo unspecified)	?	30.1µM	?	.	?	?
COc1ccc(OC)c(N=c2ssnc2Cl)c1	-	15µM	-	-	-	-
COc1ccc(CNC(=O)/C=C/c2ccccc2[N+](=O)[O-])cc1	-	-	-	-	-	-
Cc1cccc(NC(=O)c2ccc3nccnc3c2)n1	?	?	-	.	?	?
COc1ccc(CN(C(=O)c2oc3ccccc3c2C)C2CCS(=O)(=O)C2)cc1OC (stereo unspecified)	?	-	-	11µM	-	-
Cc1cccc(NC(=O)Nc2ccncc2)c1	?	16.9µM	-	?	-	-
COc1ccc(C(=O)Nc2ccc(N3CCCCC3)cc2)cc1Br	?	?	?	?	-	-
Cn1c(OCc2cccnc2)nc2c1c(=O)n(Cc1ccc(Br)cc1)c(=O)n2C	16.4µM	-	-	-	-	-
CC(C)Cc1nnc(NC(=O)c2ccc3c(c2)NC(=O)C(C)S3)s1 (stereo unspecified)	-	-	-	.	-	-
SMILES	ELG1 repair inh	FLuc modulator	Rab9 prom act	SMN2 splice enh	NPC1 prom act	ELG1 genotoxic
CC(=O)c1nc2ccccc2n1CCc1ccccc1	-	-	-	-	-	-
CC(C)C(=O)Nc1ccc(-c2nc3ncccc3o2)cc1	?	4.3µM	0.5µM	.	0.5µM	?
Cc1ccccc1NC(=O)c1onc2c1CCCC2	?	6.01µM	2.51µM	?	4.47µM	?
CCC(=O)N1CCn2c1nc1ccccc12	-	-	-	-	-	-
CC1CCc2c(sc3[nH]c(=S)n(C)c(=O)c23)C1 (stereo unspecified)	?	19µM	-	.	-	-
O=C1CCCN1CCCNc1nc2c(S(=O)(=O)c3ccccc3)nnn2c2ccc(Cl)cc12	-	-	-	.	-	-
COCCN(C(=O)c1sc2ccccc2c1Cl)c1c(N)n(CC(C)C)c(=O)[nH]c1=O	-	-	-	.	-	-
Cc1ccc(-c2nn3c(C)nnc3c3ccccc23)cc1S(=O)(=O)NC(C)(C)CO	?	-	-	?	-	21µM
CCCc1noc(-c2cccc([N+](=O)[O-])c2)n1	-	-	-	-	-	-
COc1ccc2c(c1)O[C@@H](c1ccc3c(c1)OCO3)[C@H](O)C2=O	.	.	.	20µM	.	.
C=CCN(C(=O)c1cccc(N2C(=O)C3CC=CC(C)C3C2=O)c1)c1ccccc1 (stereo unspecified)	?	-	-	-	-	-
Cc1sc2ncnc(NCC(O)c3ccccc3)c2c1C (stereo unspecified)	-	19µM	-	.	-	-
COc1ccc(C(=O)c2coc3ccc(OC(C)=O)cc23)cc1	?	9.5µM	-	.	?	?
O=C(OCC1CC(c2ccccn2)=NO1)c1ccc(Br)cc1 (stereo unspecified)	?	17µM	-	-	-	-
CN(C(=O)c1ccco1)c1nc(-c2ccccc2)cs1	?	5.4µM	2µM	.	2.5µM	?
O=C(CSc1nccn1-c1ncc(C(F)(F)F)cc1Cl)c1ccc(Cl)cc1	?	?	3.55µM	-	3.98µM	-
COc1cc(/C=C2/C(=N)N3C(=NC2=O)SN=C3S(=O)(=O)C(C)C)ccc1OC(=O)c1ccco1	-	13µM	-	.	-	-
Nc1c(S(N)(=O)=O)cc(S(N)(=O)=O)cc1S(N)(=O)=O	.	.	.	-[9.22 µM]	.	.
Cn1c(-c2ccccc2)cc2onc(-c3ccccc3)c2c1=O	?	0.17µM	40µM	.	0.079µM	?
Cc1ccc(NC(=O)c2cccc(N3C(=O)C4C5C=CC(C5)C4C3=O)c2)cc1C (stereo unspecified)	?	?	-	.	-	-
CC(C)C(NS(=O)(=O)c1cccc2cccnc12)C(=O)Nc1ccc(OC(F)(F)F)cc1 (stereo unspecified)	.	-	.	.	.	.
C=C1C=C(C(F)F)n2ncc(C(=O)NCc3ccccc3Cl)c2N1	.	-	.	.	.	.
Cc1cc(C)c(S(=O)(=O)N2CCC(N3CCN(Cc4ccccc4)C(=O)C3=O)CC2)c(C)c1	.	-	.	.	.	.
Cc1cc(NC(=O)CCCSc2nc(-c3ccco3)cc(C(F)(F)F)n2)n(-c2ccccc2)n1	16.4µM	-	-	-	-	-
CCc1cc2c(=O)oc(-c3ccccc3F)nc2s1	-	3.4µM	-	.	-	-
O=[N+]([O-])c1cccc(NC(=S)N2CCc3ccccc32)c1	13µM	-	-	.	-	-
CCOC(=O)N1CCc2c(sc(NC(=O)C3COc4ccccc4O3)c2C(N)=O)C1 (stereo unspecified)	?	-	-	.	-	-
O=C(Nc1ncc(Cc2ccccc2Cl)s1)c1ccc(-c2cccc([N+](=O)[O-])c2)o1	13µM	-	-	.	-	-
CCCc1cc(C(=O)Nc2ccccc2SC)no1	?	?	?	?	-	?
